Assay outcomes: PubChem, National Center for Advancing Translational Sciences (NCATS)
IP6K1 inh – Primary qHTS assay for small molecule inhibitors of Inositol hexaphosphate kinase 1 (IP6K1). 140,000 tested, 0.81% active. IP6K1 kinase, ADP-Glo luminescence, 2 h; stronger effect = lower value. Inositol hexakisphosphate kinase 1 (Homo sapiens), Q92551. activity change, % (series mostly up to about 58 µM); in the data active means activity change below about -25%; further: on the % scale 0 is the no-effect control and ±100 the full control effect
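ADP-Glo luminescence measures ADP made by human IP6K1 during a 2 h RT reaction with ATP/IP6 (mix at 1.3 mM/130 uM); top library doses 57.5 and 19.1 uM final.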
KDM5B inhibitor – Primary screen for KDM5B Histone Demethylases FDH-coupled qHTS; Lysine-specific demethylase 5B (Homo sapiens), Q9UGL1; KDM5B demethylase, FDH-coupled NADH fluorescence (FDH is formaldehyde dehydrogenase); Potency, µM (titrated, usually from 57.7 µM), most hits filed as inhibitors; 220,000 tested, 2.6% active; AID 1347165, 2019; further: potency means the concentration at half of the fitted maximal effect; 0% is about no effect; nearly all actives have a fitted effect of over 70% in size
Target sequence (Q9UGL1 whole entry, looked up): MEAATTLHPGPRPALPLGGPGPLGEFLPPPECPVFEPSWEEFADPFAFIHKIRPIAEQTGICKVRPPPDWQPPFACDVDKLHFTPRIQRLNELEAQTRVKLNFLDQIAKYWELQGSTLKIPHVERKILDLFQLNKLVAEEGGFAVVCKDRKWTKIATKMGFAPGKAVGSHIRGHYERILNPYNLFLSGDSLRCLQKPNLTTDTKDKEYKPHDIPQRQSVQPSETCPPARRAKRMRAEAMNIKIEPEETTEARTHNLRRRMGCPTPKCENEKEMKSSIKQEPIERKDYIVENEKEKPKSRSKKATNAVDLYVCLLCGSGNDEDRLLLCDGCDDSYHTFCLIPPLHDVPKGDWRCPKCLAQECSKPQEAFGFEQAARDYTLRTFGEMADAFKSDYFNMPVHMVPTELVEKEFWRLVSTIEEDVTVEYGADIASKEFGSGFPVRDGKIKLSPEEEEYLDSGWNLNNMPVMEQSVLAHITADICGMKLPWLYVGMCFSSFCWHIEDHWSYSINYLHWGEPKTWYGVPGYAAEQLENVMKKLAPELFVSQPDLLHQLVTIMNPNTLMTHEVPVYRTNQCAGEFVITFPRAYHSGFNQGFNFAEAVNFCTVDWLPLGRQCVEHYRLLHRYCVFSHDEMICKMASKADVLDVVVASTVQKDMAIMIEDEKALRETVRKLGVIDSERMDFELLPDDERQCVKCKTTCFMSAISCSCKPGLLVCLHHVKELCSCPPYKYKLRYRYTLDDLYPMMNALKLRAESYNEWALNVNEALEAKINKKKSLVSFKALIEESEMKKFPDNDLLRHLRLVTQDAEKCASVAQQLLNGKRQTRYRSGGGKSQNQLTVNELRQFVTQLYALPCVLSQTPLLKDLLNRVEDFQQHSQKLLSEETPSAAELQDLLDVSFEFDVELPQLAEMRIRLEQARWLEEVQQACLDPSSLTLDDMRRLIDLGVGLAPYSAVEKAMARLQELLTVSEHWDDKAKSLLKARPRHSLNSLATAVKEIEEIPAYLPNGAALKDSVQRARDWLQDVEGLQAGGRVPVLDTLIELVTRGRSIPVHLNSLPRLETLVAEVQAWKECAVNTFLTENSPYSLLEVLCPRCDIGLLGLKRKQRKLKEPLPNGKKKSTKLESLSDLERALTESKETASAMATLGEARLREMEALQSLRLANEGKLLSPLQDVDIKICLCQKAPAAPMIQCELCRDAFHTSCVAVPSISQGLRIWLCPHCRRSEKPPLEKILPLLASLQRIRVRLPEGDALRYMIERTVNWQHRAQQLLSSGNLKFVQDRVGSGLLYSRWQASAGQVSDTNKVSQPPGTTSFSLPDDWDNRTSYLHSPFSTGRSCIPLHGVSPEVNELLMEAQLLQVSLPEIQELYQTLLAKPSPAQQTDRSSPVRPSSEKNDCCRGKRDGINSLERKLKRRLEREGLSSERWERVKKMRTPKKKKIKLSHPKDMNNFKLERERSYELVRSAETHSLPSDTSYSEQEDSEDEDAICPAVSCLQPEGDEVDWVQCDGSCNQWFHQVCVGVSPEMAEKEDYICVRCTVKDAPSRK
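Here, H3K4me3 peptide (12.5 µM in substrate mix) is demethylated by KDM5BΔAP, 200 nM final, after 10 min compound exposure. Formaldehyde product is coupled through FDH (0.25 U/mL in mix) to NADH fluorescence; 30-min ΔRFU feeds dose-response curves.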
SNCA expr inhib – Primary qHTS assay for inhibitors of alpha-synuclein gene (SNCA) expression; HEK-293 SNCA-luciferase knock-in, luminescence, 24 h; Potency, µM (highest dose often 57.2 µM), for the others: at the top dose activity change, negative = inhibition, hits mostly inhibitors; 140,000 tested, 0.17% active; AID 1671194, 2021;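 further: potency means the concentration at half of the fitted maximal effect; plate controls were DMSO cells for no effect and cell-free wells for full effect; nearly all actives have a fitted effect of over 45% in size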
SNCA viab count – GF-AFC viability counterscreen for inhibitors of alpha-synuclein gene (SNCA) expression. HEK-293-SNCA-luc viability, GF-AFC fluorescence, 24 h. Potency, µM (series often up to 57.1 µM), inactives show top-dose activity change, negative = cytotoxicity, actives largely listed as cytotoxic. 150,000 tested, 0.12% active. AID 1671193, 2021;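 further: potency means the concentration at half of the fitted maximal effect; 0% = DMSO-treated cells and -100% = medium-only wells without cells; nearly all actives have a fitted effect of over 30% in size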
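Cytotoxicity counterscreen: after 24 h compound treatment of genome-edited SNCA-luciferase HEK-293 cells, live-cell protease substrate GF-AFC read by fluorescence after 30 min; activity scaled between DMSO (0%) and medium-only (-100%), curves Hill-fitted.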
Numbers without * were called inactive; i = inactive; u = inconclusive; x = no result shown; [ ] = remark or other dose. The list is not random: actives were taken first. Their share in the collection is about 2.9%. Unless noted, the call rests on the fitted dose curve; in most records, active means well fitted curve in the direction sought with a large enough effect; inconclusive means small, poorly fitted or top-dose-only effect, or another doubt; inactive means no such curve, though single readings can be large; an effect the other way counts as inactive or inconclusive.

SMILES	IP6K1 inh	KDM5B inhibitor	SNCA expr inhib	SNCA viab count
COCC(=O)N[C@H]1CO[C@H]2[C@@H]1OC[C@@H]2Nc1nccc(-c2cccc(F)c2)n1	-5	35µM*	22%[87.6 µM]	-4%[87.6 µM]
CN(C)C[C@@H]1CN(C)C[C@H]1NC(=O)c1ccccc1C(F)(F)F	-11	i	-11%	7%
O=C(c1nc(-c2ccc(F)cc2)c2ccccn12)N1CCOCC1	-4	32µM*	-7%[87.6 µM]	5%[87.6 µM]
COc1cc(F)ccc1-c1cc2c(ccn2C)c(C(=O)NCc2cccnc2)n1	-1	40µM*	10%[87.6 µM]	-18%[87.6 µM]
O=C(O)Cn1ccc2cc(OCC3CCN(C(=O)COc4ccccc4)CC3)cnc21	-8	35µM*	-14%[87.6 µM]	2%[87.6 µM]
O=C1CCN(C(=O)C2CCN(C(=O)c3ccoc3)CC2)CCCCCCN1	10	i	-23%	1%
Cc1cccc(CS(=O)Cc2coc(-c3ccc(F)cc3)n2)c1 (centres undefined)	x	i	x	x
CC1C(=O)Nc2ccc(S(=O)(=O)N3CCCCC3)cc2NC1=O (centres undefined)	9	i	-27%	u
O=C1c2cc(N3CCOCC3)nc(-c3cccc(F)c3)c2CN1Cc1ccccc1	11	32µM*	-26%[87.6 µM]	6%[87.6 µM]
O=C1CC2(CCN(C(=O)c3ccccc3)CC2)Oc2ccccc21	1	32µM*	8%[87.6 µM]	-1%[87.6 µM]
COc1ccc(CCNC(=O)c2ccc3nc(C)cn3c2)cc1	20	28µM*	5%	5%
COc1ccc(C(=O)N[C@H]2[C@H](O)[C@H](O)C[C@@H]2c2ccc(N3CCOCC3)nc2)cc1OC	7	u	-1%	3%
O=C(O)c1cccc2c1CCN2C(=O)Nc1ccc(F)cc1	-19	i	0.89µM*	9%
COCCNC(=O)c1nc(-c2ccc(F)cc2)c2ccccn12	18	40µM*	31%[87.6 µM]	-6%[87.6 µM]
Cc1ccccc1-c1cc2c(ccn2C)c(C(=O)NCCc2cnc[nH]2)n1	9	40µM*	30%[87.6 µM]	-17%[87.6 µM]
Cc1ccc(OCc2nc(-c3ccc(C(=O)NCc4ccc(OC(C)C)cc4)cc3)oc2C)cc1	-11	u	-24%	-3%
C#CCNC(=O)c1nc(-c2ccc(Cl)cc2Cl)c2ccccn12	10	89µM*	u	-13%
C[C@H]1[C@@H]2[C@@H](O)C([C@H](C)C(=O)NCc3ccc(F)cc3)CC[C@@]2(C)CC[C@@H]1NC(=O)Cc1ccccc1 (some centres undefined)	-10	i	u	-4%
COc1ccc(-c2cc3nc4c(c(=O)n3[nH]2)CN(C(=O)c2cc(CN3CCOCC3)on2)CC4)cc1	5	8.9µM*	u	-5%
CN(C)C[C@@H]1CN(S(C)(=O)=O)C[C@H]1NC(=O)c1ccc(Cl)s1	7	i	5%	5%
c1ccc(-c2cc3c(cn2)CN(Cc2ccc4[nH]ccc4c2)CCN3)cc1	-4	i	73%[87.6 µM]	u
O=C(NCC1COc2ncncc2C(=O)N1Cc1ccccc1)c1ccn[nH]1 (centres undefined)	10	i	1%[87.6 µM]	-5%[87.6 µM]
Cc1nc(Nc2n[nH]c3c2CN(C(=O)N[C@H](CN(C)C)c2ccccc2)C3(C)C)c2sccc2n1	28	x	0.015µM*	u
COC(=O)[C@@H]1Cc2ncn(Cc3ccc(Cl)cc3)c2CN1S(=O)(=O)c1ccc(OC)cc1	26	i	-30%	-26%
Cn1nc(C2CCCC2)cc1NC(=O)c1ccccc1F	-1	x	87%[87.6 µM]	6%[87.6 µM]
SMILES	IP6K1 inh	KDM5B inhibitor	SNCA expr inhib	SNCA viab count
Cc1cccc(CNC(=O)c2cc(NC(=O)C(C)C)cc3nc(C)ccc23)c1	14	13µM*	3%	2%
O=C(c1ccsc1)N1CCc2c(nc3cc[nH]n3c2=O)C1	27	25µM*	-7%	8%
CN1CCOc2c(C(=O)NCCc3cnc[nH]3)cc(-c3ccccc3F)cc21	-9	32µM*	-17%[87.6 µM]	-20%[87.6 µM]
Cn1cc(-c2cnc(Nc3cccc(C(F)(F)F)c3)c3c2CCO3)cn1	-19	35µM*	0%[87.6 µM]	-25%[87.6 µM]
COc1cccc(Nc2ncc(-c3ccccc3)c3c2OCC3)c1	8	20µM*	164%[87.6 µM]	4%[87.6 µM]
O=C(c1nc(-c2cccnc2)c2cnccn12)N1CCOCC1	4	i	20%[87.6 µM]	7%[87.6 µM]
Cc1cc(C)c2c(CC(=O)Nc3sc4c(c3C(N)=O)CCCC4)coc2c1	x	i	x	x
